PubChem BioAssay (NCI)
The panel holds about 79,000 compounds, 15% with a hit somewhere; the sample as a whole holds those more often. Activity calls are given as the source filed them. Rule as the data show it: active = growth inhibition above about 70%; inactive = the rest.

What was measured:
[1] = NCI Yeast Anticancer Drug Screen. Data for the rad50 strain (AID 155);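 also: 0% = growth of vehicle-only cultures of the same strain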; details: S. cerevisiae rad50 strain growth inhibition; at 50.0 µM; stronger effect = higher value
Procedure, shortened: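 A DNA repair-deficient yeast mutant serves as the test organism; compound-induced growth inhibition is calculated against vehicle-treated cells.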

[2] = NCI Yeast Anticancer Drug Screen. Data for the mec2-1 strain (AID 157); details: S. cerevisiae mec2-1 strain, at 50.0 µM, stronger effect = higher value
Procedure, shortened: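 Each compound was tested on mec2-1 yeast, a strain altered in DNA damage repair or cell cycle control. Growth inhibition is reported relative to vehicle.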

[3] = NCI Yeast Anticancer Drug Screen. Data for the sgs1 mgt1 strain (AID 161);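 also: 0% = growth of cultures given vehicle only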; details: S. cerevisiae sgs1 mgt1 strain, at 50.0 µM, stronger effect = higher value
Procedure, shortened: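 Genetically altered yeast, compound exposure, growth inhibition relative to vehicle.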

[4] = NCI Yeast Anticancer Drug Screen. Data for the cln2 rad14 strain (AID 165);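 also: 0% = growth equal to vehicle treated cultures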; details: S. cerevisiae cln2 rad14 strain, at 50.0 µM, stronger effect = higher value
Procedure, shortened: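 Test compounds were added to cln2 rad14 yeast cultures; inhibition of growth was then determined by comparison with vehicle treatment.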

[5] = NCI Yeast Anticancer Drug Screen. Data for the bub3 strain (AID 167); details: S. cerevisiae bub3 mutant strain, at 50.0 µM, stronger effect = higher value
Procedure, shortened: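 Inhibition values come from growth of compound-treated mutant yeast normalised to vehicle-treated controls.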

[6] = NCI Yeast Anticancer Drug Screen. Data for the mlh1 rad18 strain (AID 175); details: S. cerevisiae mlh1 rad18 strain growth inhibition; at 50.0 µM; stronger effect = higher value
Procedure, shortened: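 Inhibition values reflect reduced growth of mutant yeast versus vehicle-treated controls following compound exposure; the mutations affect DNA damage repair.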

Measured: growth inhibition

O=C1c2cccc3cccc(c23)C(=O)N1Cc1ccco1
inactive: [1] 41.4% | [2] 36.2% | [3] 45% | [4] 44.5% | [5] 40.2% | [6] 24.7%

CCCCc1nc(C)oc1C(C)C
inactive: [1] -31.2% | [2] -15.8% | [3] -8.05% | [4] -5.45% | [5] -23.9% | [6] -8.2%

C=C(C)C(=O)OCC(CC)(COC(=O)C(=C)C)COC(=O)C(=C)C
inactive: [1] -9.25% | [2] -19.6% | [3] 8.35% | [4] -2.05% | [5] 18.6% | [6] 0%

CC(C)(C)NC(=O)Nc1nccs1
inactive: [1] 7.8% | [2] -7.9% | [3] -6.2% | [4] -86.5% | [5] -3.9% | [6] 9.85%

COc1ccc(CCNC(=S)NCCc2ccc(OC)cc2)cc1
inactive: [1] 11.8% | [2] 12.8% | [3] -1.4% | [4] -28% | [5] -7.25% | [6] -21%

CC(=O)OCCCC(C)Nc1ccnc2cc(Cl)ccc12 (stereo unspecified)
inactive: [1] -8.15% | [2] -8.95% | [3] -2.35% | [4] 19.9% | [5] -7.9% | [6] 11.3%

Nc1ccc(S(=O)(=O)N/N=C/c2ccco2)cc1
inactive: [1] 27.1% | [2] -25.1% | [3] 2.8% | [4] 1.6% | [5] -50.5% | [6] -15.1%

CC(=O)Nc1ccccc1NC1CC(C)N(c2ccccc2)N1C(C)=O (stereo unspecified)
inactive: [1] -10.9% | [2] -42.4% | [3] -40.4% | [4] -11.5% | [5] -34.4% | [6] 1.05%

O=c1cc(NCc2cccc3ccccc23)[nH]c(=O)[nH]1
inactive: [1] 4.45% | [2] 24.1% | [3] -5.25% | [4] -10.1% | [5] -0.75% | [6] -7.1%

CCCCCOC(=S)S.[Ag]
inactive: [1] -5.65% | [2] -15.2% | [3] -1.55% | [4] 13.2% | [5] -16.2% | [6] -8.4%

COc1cc(-c2ccccc2)c(OC)cc1CCl
inactive: [1] 4.05% | [2] 2.95% | [3] 17.8% | [4] 6% | [5] 13.7% | [6] 20%

CC1=CC=CC(C)(C)C(=O)C1=O
inactive: [1] -31.4% | [2] -13.2% | [3] -12.8% | [4] -18.9% | [5] -21.5% | [6] -15.4%

c1ccc(CNCc2ccccc2)cc1
inactive: [1] -2.65% | [2] 3.8% | [3] -37.8% | [4] -35.1% | [5] 18.6% | [6] 1.05%

COc1ccc(C(O)C(=O)c2nc3ccc([N+](=O)[O-])cc3[nH]c2=O)cc1 (stereo unspecified)
inactive: [1] -16.5% | [2] -49.5% | [3] -29.5% | [4] -22.1% | [5] -36.5% | [6] -5.2%

CCC/C(=N/NC(N)=O)c1ccco1
inactive: [1] -2.85% | [2] -1.55% | [3] -8.15% | [4] -2.25% | [5] -1.7% | [6] -0.3%

Cc1cc2c(=O)cc(-c3ccncc3)oc2c(C(=O)O)c1C
inactive: [1] 20.7% | [2] 0.2% | [3] -10.3% | [4] 20.5% | [5] 26.9% | [6] -5.5%

O=C(CC1(O)C(=O)Nc2ccc(Br)cc21)c1ccc(Cl)cc1Cl (stereo unspecified)
inactive: [1] 44.9% | [2] 36.7% | [3] 69% | [4] 37% | [5] 48.2% | [6] 33.9%

C=C(C)COc1ccc(Nc2ccccc2)cc1
inactive: [1] 5.7% | [2] 18.4% | [3] 22% | [4] 6.65% | [5] 2.35% | [6] 34%

Fc1ccc(NC(=S)Nc2ccc(F)cc2)cc1
inactive: [1] -19.4% | [2] -5.8% | [3] -10.7% | [4] -6.65% | [5] 15.1% | [6] 3.4%

O=C(OCCOCBr)c1ccccc1
inactive: [1] -9.75% | [2] -32.5% | [3] 19.9% | [4] 18% | [5] 31.1% | [6] -14.3%

CCOC(=O)c1ccc(Nc2nc3ccccc3o2)cc1
inactive: [1] 5% | [2] -7.6% | [3] 9.05% | [4] -14.2% | [5] -0.95% | [6] 1.7%

C/C(=N\NC(=S)N1CCC(C2CCN(C(=S)N/N=C(\C)c3ccccn3)CC2)CC1)c1ccccn1
inactive: [1] 32.4% | [2] 15.5% | [3] 60.1% | [4] 45.2% | [5] 63.9% | [6] -27.4%

O=C1OC(c2ccccc2)N(C(=O)c2ccccc2)C1Cc1ccc(OCc2ccccc2)cc1 (stereo unspecified)
inactive: [1] -30.5% | [2] -6.4% | [3] -5.65% | [4] -13.7% | [5] 0.95% | [6] 5.75%

C(CCN1CN(CCCCN2CCOCC2)CN(CCCCN2CCOCC2)C1)CN1CCOCC1
inactive: [1] 12.8% | [2] 4.75% | [3] 10.4% | [4] -5.5% | [5] -1.75% | [6] 29.6%

COc1nc(C(O)C2OC(C)(C)OCC2O)[nH]c1C#N (stereo unspecified)
inactive: [1] 6.05% | [2] 7% | [3] 7.75% | [4] 10.7% | [5] 2.35% | [6] 7.35%

N=C1N=Nc2nc(C(C(=O)c3cccc([N+](=O)[O-])c3Cl)c3nc4n(c3O)C(=N)N=N4)c(O)n21 (stereo unspecified)
inactive: [1] -2.65% | [2] 0.7% | [3] 13.8% | [4] -23.5% | [5] -0.15% | [6] 2.8%

CC(=O)Nc1ccccc1NOC(=O)c1ccccc1NC(C)=O
inactive: [1] -3.1% | [2] -8.9% | [3] 4.45% | [4] 32.7% | [5] 25.1% | [6] 18.1%

CCC1(C#N)OC1C (stereo unspecified)
inactive: [1] 26.9% | [2] -24.1% | [3] 23.1% | [4] 10.8% | [5] 5.15% | [6] 27.4%

Nc1ccc2ccc(NS(=O)(=O)N3CCCCC3)cc2c1
inactive: [1] 31.8% | [2] 46.9% | [3] 43.1% | [4] 52.6% | [5] 18.5% | [6] 50.9%

CC1(C)CC2(C)Sc3ccccc3N2C(=S)N1 (stereo unspecified)
inactive: [1] -35.6% | [2] -2.15% | [3] 13.8% | [4] -19.6% | [5] -0.75% | [6] 17.9%

Cc1c2n(c(=O)[nH]c1=O)C1OC(CO)C(N=[N+]=[N-])C1O2 (stereo unspecified)
inactive: [1] -5.5% | [2] -15.9% | [3] -42% | [4] -12.3% | [5] -39.2% | [6] -32.2%

O=C(O)CSc1ccc2c3c(cccc13)C(=O)c1ccccc1-2
inactive: [1] -9.9% | [2] 27.4% | [3] 7.95% | [4] 26% | [5] 56.8% | [6] 3.1%

CC(C)CC1NC(=O)C(C(C)C)NC(=O)CC(C)COC(=O)C(CC(C)C)N(C)C(=O)C(C(C)C)NC(=O)C(C(C)C)OC1=O (stereo unspecified)
inactive: [1] -8.2% | [2] -3.7% | [3] 7.55% | [4] 7.95% | [5] 8.1% | [6] 14.3%

Cc1ccc(C2(C)CC[C@@H]3C[C@@]32C)c(O)c1 (stereo partly specified)
active: [1] 91.2% | [2] 93.8% | [3] 93.5% | [4] 92.2% | [5] 92.7% | [6] 91.8%

CCOC(=O)C(NC(C)=O)C(=O)OCC
inactive: [1] -3.4% | [2] 10.2% | [3] 3.5% | [4] -12.6% | [5] -7.15% | [6] -16.4%

CCCC(=O)Nc1cccc(Cl)c1
inactive: [1] 16.2% | [2] 9.05% | [3] 8.85% | [4] 7.65% | [5] -0.75% | [6] 2.35%

NC(CC(=O)NC(CC(=O)O)C(=O)O)C(=O)O (stereo unspecified)
inactive: [1] -5.5% | [2] -1% | [3] -8.9% | [4] -56% | [5] -20% | [6] 5.2%

O=C1/C(=C/c2ccccc2)SC(=S)N1C1c2ccccc2Oc2ccccc21
inactive: [1] 35.4% | [2] 14.6% | [3] 53.8% | [4] 38.8% | [5] 5.25% | [6] 30.1%

O=[N+]([O-])c1ccc(C(O)(C#CCN2CCCC2)c2ccccc2)cc1 (stereo unspecified)
inactive: [1] 20.5% | [2] 11.9% | [3] -24.1% | [4] 10.2% | [5] 3.5% | [6] 12.7%

Cc1cc(Br)ccc1N=c1scc(-c2ccc(Cl)cc2)n1C
inactive: [1] -22.2% | [2] -27.6% | [3] 4.45% | [4] 0.1% | [5] 16.1% | [6] 15.1%

Clc1ccc(-c2nnc(-c3ccncc3)o2)c(Cl)c1
inactive: [1] 18.1% | [2] -4.5% | [3] 17.9% | [4] -1.6% | [5] 27.2% | [6] 15.6%
